Test in all cases: NCI-60 one-dose screen, 48 h (100 = growth as untreated, 0 = no growth, -100 = all killed)
Details in all cases: 10 µM unless noted

The subject of experiment [1] is NCI-H23 lung.
Experiment [2] concerns NCI-H226 lung.
Experiment [3] relates to NCI-H322M lung.
Experiment [4] deals with HOP-62 NSCLC.
Experiment [5] deals with NCI-H460 lung.
The subject of experiment [6] is HOP-92 NSCLC.
Experiment [7] has as its system NCI-H522 lung.
In experiment [8] the test system is A549/ATCC NSCLC.
In experiment [9] the test system is 786-0 renal.
For experiment [10], the system named is COLO 205 colon.
Experiment [11] relates to DU-145 prostate.
Experiment [12] concerns K-562 leukemia.
Experiment [13] relates to MALME-3M melanoma.
Experiment [14] has as its system MDA-MB-231 breast.
Experiment [15] concerns RXF 393 renal.
Experiment [16] deals with SF-268 CNS.
Experiment [17] relates to SF-295 CNS.
Experiment [18] concerns SF-539 CNS.
The test system of experiment [19] is UACC-257 melanoma.
Experiment [20] concerns M14 melanoma.

Compounds without any hit were thinned out: in the full panel of roughly 83,000, 20% have a hit.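 The test compound was applied at a single concentration to cells in 96-well plates for 48 hours, and percent growth was recorded.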 A number with no mark means an inactive call. Activity calls are given as the source filed them. How the source made its calls: active means growth percent below 10; inactive means the rest.

As for `O=C(CSc1nnc(-c2cccs2)n1-c1ccccc1)Nc1ccccc1F`, the growth in experiment [1] was 90.8%; in experiment [2] it was 96.3%; in experiment [3], 103%; in experiment [4], 76.9%; in experiment [5], 96.6%; in [6] it was 93%. In addition, the growth was 55% in experiment [7]; 89.6% in experiment [8]; 99.4% in experiment [9]; 70.8% in [10]; 102% in [11]; 26.6% in [12]. Also, the growth in experiment [13] is 70.2%; in experiment [14], 86.5%; in experiment [15], 90.7%; in [16], 93.7%; in experiment [17], 83.2%; in experiment [18] it was 87.9%. Further, the growth in [19] is 95.3%; in [20], 74.7%.
`Cc1ccc(NC2=C(Cl)C(=O)c3nc(C)ccc3C2=O)c(C)c1`: the growth in experiment [1] was -49.9% (active); in [2] it was 23.2%; in [3], 36.7%; in experiment [4], 47.2%; in experiment [5] it was 46.2%; in experiment [6], 84.7%. Also, the growth in [7] was -38.3% (active); in experiment [8], 46.5%; in experiment [9] it was 23.7%; in experiment [10] it was 98%; in [11], -1.93% (active); in [12] it was 2.95% (active). Also, the growth in [13] was 13.9%; in experiment [14] it was 11.9%; in experiment [15] it was 31.1%; in experiment [16] it was 24.8%; in experiment [17] it was -29.9% (active); in experiment [18] it was -61.9% (active). Also, the figures for the growth in experiment [19] and in experiment [20] were -80.6% (active) and -58.3% (active), respectively.
In the case of `O=C(Nc1ccc(N=Cc2c(O)[nH]c3ccccc23)cc1)Nc1ccc(S(=O)(=O)Nc2ncccn2)cc1`, the growth in experiment [1] was 27.1%; in [2] it was 96.7%; in experiment [3], 114%; in experiment [4], 99%; in experiment [5] it was 104%; in experiment [6] it was 94.2%. Further, the growth in experiment [7] is 95%; in [8] it was 101%; in experiment [9], 100%; in experiment [10], 125%; in [11] it was 110%; in experiment [12] it was 98%. Also, the growth is 112% in experiment [13]; 107% in [14]; 122% in [15]; 109% in experiment [16]; 101% in [17]; 105% in experiment [18]. Further, the figures for the growth in experiment [19] and in experiment [20] were 103% and 104%, respectively.
For `O=S(=O)(NCCCNc1nccc(-c2[nH]c(-c3ccccc3)nc2-c2ccc(F)c(O)c2)n1)c1ccc(C(F)(F)F)cc1`, the growth in [1] is 70.7%; in experiment [2] it was 48.5%; in experiment [3], 95.4%; in experiment [4] it was 62.3%; in experiment [5] it was 16.3%; in experiment [6], 71.6%. In addition, the growth in experiment [7] was 18.8%; in experiment [8], 41.7%; in experiment [9] it was 48%; in experiment [10], 88.3%; in experiment [11] it was 79.9%; in [12], 9.88% (active). Moreover, the growth was -5.99% (active) in experiment [13]; 67.1% in experiment [14]; 24.5% in experiment [15]; 54% in [16]; 31.3% in experiment [17]; 31.1% in experiment [18]. For the same compound, the growth was 24.6% in [19] and 3.88% (active) in experiment [20].
With `c1ccc(-c2cn3c(-c4c[nH]c5ccccc45)csc3n2)cc1`, the growth in [1] is 57.8%; in experiment [2], 80.4%; in experiment [3] it was 85.4%; in experiment [4], 91.3%; in experiment [5], 60.8%; in experiment [6], -1.71% (active). Also, the growth is 51% in [7]; 92% in experiment [8]; 99.5% in experiment [9]; 83.5% in experiment [10]; 94% in experiment [11]; 36.5% in experiment [12]. Moreover, the growth in experiment [13] was 69.6%; in experiment [14], 61.7%; in experiment [15], 83.2%; in experiment [16] it was 79.6%; in experiment [17] it was 77.6%; in experiment [18], 81.9%. Besides, the growth in [19] was 54.2%; in experiment [20], 73%.
As to `O=C(NCCNc1cc(-c2cn(-c3ccccc3)nc2-c2cccc(O)c2)ccn1)Nc1cc(C(F)(F)F)cc(C(F)(F)F)c1`, the growth in [1] was 98.1%; in experiment [2] it was 85%; in experiment [3] it was 86.5%; in [4], 95%; in [5] it was 102%; in experiment [6] it was 89.6%. The growth in experiment [7] was 92.2%; in experiment [8], 96.5%; in experiment [9], 99%; in [10] it was 107%; in experiment [11], 106%; in experiment [12] it was 86.9%. For the same compound, the growth was 90.6% in [13]; 92.9% in experiment [14]; 86.7% in experiment [15]; 88.8% in [16]; 89.8% in experiment [17]; 89.3% in experiment [18]. In addition, the growth in experiment [19] is 101%; in [20] it was 89%.
`CCOP(=O)(OCC)OC[C@]12CC[C@@H](C)[C@H](C)C1C1=CC[C@@H]3[C@@]4(C)CCCNC(C)(C)[C@@H]4CC[C@@]3(C)[C@]1(C)CC2` (stereo not given in full): the growth in [1] was 31.7%; in experiment [2], 62.5%; in experiment [3], 81.7%; in experiment [4], 65%; in experiment [5], -68.2% (active); in experiment [6], 34.8%. Besides, the growth is 57.2% in experiment [7]; 18.2% in [8]; 14.9% in experiment [9]; -50.7% (active) in experiment [10]; 1.04% (active) in experiment [11]; -59.7% (active) in experiment [12]. Besides, the growth was 20% in [13]; 39% in experiment [14]; 16.6% in experiment [15]; 37.4% in [16]; 18.6% in experiment [17]; 60.2% in experiment [18]. The growth was 13.4% in experiment [19] and -65.7% (active) in experiment [20].
On to `O=C(CCCCCCNC(=O)C(O)(O)C(F)(F)F)Nc1ccc(Br)cc1`, for which the growth was 10.9% in [1]; 37.2% in experiment [2]; 27.1% in [3]; -9.13% (active) in [4]; 12.5% in experiment [5]; -5.9% (active) in experiment [6]. Besides, the growth in experiment [7] is -36.6% (active); in experiment [8], 7.9% (active); in experiment [9] it was 25.4%; in experiment [10] it was -60.8% (active); in experiment [11] it was 0.633% (active); in [12], 15.2%. Besides, the growth in [13] is 10.1%; in experiment [14] it was 28.4%; in [15] it was -38.1% (active); in experiment [16] it was 8.01% (active); in experiment [17], -25.3% (active); in experiment [18], 18.5%. Besides, the growth in [19] was 15.5%; in experiment [20], 25.1%.

(Values after PubChem BioAssay (NCI).)
